TSHR antag – human thyrotropin receptor antagonism; 330,000 tested, 0.2% active; P16473; activity change, negative = inhibition, % at 11.5 µM; TSHR-expressing cells, TSH-stimulated cAMP HTRF, 2 h; active compounds read low; AID 504810;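 active = activity change below a set negative limit, meaning inhibition stronger than a set level, cut at about -70% in these data; inconclusive = activity change between two set negative limits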
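Read-out is FRET at 665 nm (cryptate excitation 337 nm) from a cryptate-tagged anti-cAMP antibody, competed by cell cAMP against cAMP-d2. Compounds are tested on freshly harvested TSHR cells challenged with 4nM TSH (EC80) for 2 hours at 37 deg C.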
uPA generation – blocks generation of uPA at the cell surface; Potency, µM (highest dose often 38.3 µM), most hits filed as inhibitors; 330,000 tested, 0.31% active; cell surface uPA generation assay, qHTS; AID 540303; active = well fitted inhibition curve with a large enough effect; inconclusive = small, poorly fitted or top-dose-only effect; inactive = no such curve, though single readings can be large or run the other way; tested in mouse RAW 264.7 cells; note: nearly all actives have a fitted effect of over 55% in size
PLK1 PBD block – PLK1 (human) polo-box domain binding inhibition | 360,000 tested, 2.8% active | Plk1 PBD binding of FITC phosphopeptide, fluorescence polarization | AID 720504 | Potency, µM, actives largely listed as inhibitors | P53350; note: series mostly up to about 57 µM; nearly all actives have a fitted effect of over 65% in size
VDR inh – blocks the human vitamin D receptor | Potency, µM, actives largely listed as inhibitors | AID 504847 | VDR-SRC2-3 peptide fluorescence polarization, 2 h | 400,000 tested, 0.93% active
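Fluorescence polarization assay of small-molecule disruption of VDR binding to coregulator peptide SRC2-3. Compounds and controls pin-transferred, then read after 2 h incubation at ambient room temperature.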
PTAP TSG101 blk – blocks PTAP/TSG101 interaction to inhibit HIV-1 budding. Q99816. Fluorescence polarization, FITC-PTAP peptide / Tsg101 binding. Potency, µM (highest dose often 115 µM), most hits filed as inhibitors. 340,000 tested, under 10 active. AID 493005; active = well fitted inhibition curve with a large enough effect in the main read-out, with a control signal flat, not every such curve was filed as active; inconclusive = small, poorly fitted or top-dose-only effect, or effect the other way, or a change in a side signal; inactive = no such curve, though single readings can be large or run the other way
Target sequence (Q99816 whole entry, looked up): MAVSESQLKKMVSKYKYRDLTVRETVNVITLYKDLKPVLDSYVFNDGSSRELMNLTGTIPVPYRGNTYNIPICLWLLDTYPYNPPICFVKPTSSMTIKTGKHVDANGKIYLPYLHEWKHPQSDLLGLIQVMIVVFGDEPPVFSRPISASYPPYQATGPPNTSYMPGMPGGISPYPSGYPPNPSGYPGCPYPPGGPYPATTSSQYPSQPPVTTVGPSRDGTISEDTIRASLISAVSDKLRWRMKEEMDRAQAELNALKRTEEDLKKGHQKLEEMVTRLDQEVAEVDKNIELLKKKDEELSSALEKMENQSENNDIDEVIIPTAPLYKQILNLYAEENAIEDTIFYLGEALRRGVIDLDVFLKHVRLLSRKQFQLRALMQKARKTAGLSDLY
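Steps: Tsg101 binding domain dispensed (10 uM final), compounds pinned in DMSO, FITC-labeled PTAP-motif peptide added (50 nM final); after 20 min binding at room temperature, polarization measured.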
Hits are given with their value. Rows were chosen to be rich in hits. Some 3.1% of all compounds tested hit in one or more screens of this group. Unless noted, calls come from the whole dose curve; as a rule, active = well fitted curve in the direction sought with a large enough effect; inconclusive = small, poorly fitted or top-dose-only effect, or another doubt; inactive = no such curve, though single readings can be large; an effect the other way counts as inactive or inconclusive.

For CCOc1ccc(N2C(=O)CC(Sc3ncccn3)C2=O)cc1 (centres undefined) the results were TSHR antag inactive, uPA generation inactive, PLK1 PBD block inactive, VDR inh inactive and PTAP TSG101 blk inactive.
Screening CCn1c(CC(=O)Nc2ccc(F)cc2)nnc1SCC(=O)N1CCOCC1 returned TSHR antag inactive, uPA generation inactive, PLK1 PBD block 30µM, VDR inh inactive and PTAP TSG101 blk inactive.
Screening COc1ccc2[nH]c3c(C)c4ccncc4c(C)c3c2c1 returned TSHR antag inactive, uPA generation 1.8µM, PLK1 PBD block inactive, VDR inh inactive and PTAP TSG101 blk inactive.
Screening CCOC(=O)N(CC)OC(=O)Nc1ccc(Cl)cc1 returned TSHR antag inactive, uPA generation inactive, PLK1 PBD block 8.44µM, VDR inh inactive and PTAP TSG101 blk inactive.
`CC1CCN(C(=O)CN(c2cccc(F)c2)S(C)(=O)=O)CC1` gave TSHR antag inactive, uPA generation inactive, PLK1 PBD block inactive, VDR inh inactive and PTAP TSG101 blk inactive.
For O=C(Cc1cccs1)NC1C(=O)N2C(C(=O)[O-])=C(C[n+]3ccccc3)CSC12 (centres undefined) the results were VDR inh 25.1µM.
For O=C(Cc1ccc(Cl)cc1)NCc1ccccc1Cl the results were TSHR antag inactive, PLK1 PBD block inactive, VDR inh inactive and PTAP TSG101 blk inactive.
C/C(=N\NC(=O)c1csc(C)c1C)c1ccc(Cl)s1 was read as TSHR antag inactive, uPA generation inactive, PLK1 PBD block 23.8µM, VDR inh inactive and PTAP TSG101 blk inactive.
`CC(=O)c1cnc2nc(SCc3ccccc3)nn2c1C` gave TSHR antag inactive, uPA generation inactive, PLK1 PBD block inactive, VDR inh inactive and PTAP TSG101 blk inactive.
Screening COc1ccc(OC)c(NC(=O)c2cccn2-c2nnc(N3CCCCC3)s2)c1 returned VDR inh inactive.
Screening COCC(C)OC(=O)/C(C#N)=C\c1coc2ccc(C)cc2c1=O (centres undefined) returned TSHR antag inactive, uPA generation inactive, PLK1 PBD block 11µM, VDR inh inconclusive and PTAP TSG101 blk inactive.
`CCOc1cc(S(=O)(=O)N(CC)CC)ccc1F` gave TSHR antag inactive, PLK1 PBD block inactive, VDR inh inactive and PTAP TSG101 blk inactive.
For O=S(=O)(c1ccc2oc(=S)[nH]c2c1)N1CCCCC1 the results were TSHR antag inactive, uPA generation inactive, PLK1 PBD block inactive, VDR inh inactive and PTAP TSG101 blk inactive.
Cc1ccc(-c2nnn3c2nc(N2CCC(C)CC2)c2ccccc23)cc1 was read as VDR inh inactive.
Screening Fc1ccc(-c2nnc3sc(C4COc5ccccc5O4)nn23)cc1 (centres undefined) returned TSHR antag inactive, PLK1 PBD block inactive, VDR inh inactive and PTAP TSG101 blk inactive.
`CCn1c2ccccc2c2cc(NC(=O)c3cc(OC)c(OC)c(OC)c3)ccc21` gave TSHR antag inactive, uPA generation inactive, PLK1 PBD block inactive, VDR inh inactive and PTAP TSG101 blk inactive.
`CN(C)CCCN(C(=O)c1ccco1)c1nc(-c2ccc(Cl)cc2)cs1` gave TSHR antag -121.2, uPA generation inconclusive, PLK1 PBD block inactive, VDR inh inactive and PTAP TSG101 blk inactive.
`CCCCC(=O)Nc1sc(C(=O)N(CC)CC)c(C)c1C(=O)OC` gave TSHR antag inactive, uPA generation inactive, PLK1 PBD block 4.7µM, VDR inh 22µM and PTAP TSG101 blk inactive.
Cc1nc(NC(=O)c2ccc(OCC(C)C)cc2)sc1Cc1ccc2c(c1)OCO2 was read as TSHR antag inactive, uPA generation inconclusive, PLK1 PBD block inactive, VDR inh inactive and PTAP TSG101 blk inactive.
CCCCC(O)(c1ccc(CC)cc1)C(CN1CCOCC1)c1ccccc1 (centres undefined) was read as TSHR antag inactive, uPA generation inactive, PLK1 PBD block inactive, VDR inh inactive and PTAP TSG101 blk inactive.
`CCc1nnc(NC(=O)c2nc(Cl)ccc2Cl)s1` gave TSHR antag inactive, uPA generation inactive, PLK1 PBD block inactive, VDR inh inactive and PTAP TSG101 blk inactive.
Screening O=S(=O)(c1cccc(-c2n[nH]c(=S)o2)c1)N1CCOCC1 returned TSHR antag inactive, uPA generation inactive, PLK1 PBD block 26.7µM, VDR inh inactive and PTAP TSG101 blk inactive.
Screening Cc1c(C(=O)OC2CCCCC2)[nH]c2c1C(=O)CC(c1ccc(C(C)(C)C)cc1)C2 (centres undefined) returned VDR inh inactive.
`O=C(O)c1cccc(N/N=C/c2cc(Br)cc(Br)c2O)c1` gave TSHR antag inactive, uPA generation inactive, PLK1 PBD block 24µM, VDR inh inactive and PTAP TSG101 blk inactive.
Screening COc1ccccc1NS(=O)(=O)c1cc(NC(=O)c2sccc2C)ccc1N1CCCC1 returned TSHR antag inactive, uPA generation inactive, PLK1 PBD block 6.7µM, VDR inh 89µM and PTAP TSG101 blk inactive.
Screening CCOC(=O)C1CCN(C(=O)COC(=O)c2c(C)c(CC)nc3ccccc23)CC1 returned uPA generation inactive, PLK1 PBD block inactive, VDR inh inactive and PTAP TSG101 blk inactive.
Screening FC(F)(F)c1cc(N2CCOCC2)nc(-c2ccccc2)n1 returned TSHR antag inactive, uPA generation inactive, PLK1 PBD block 27µM, VDR inh inconclusive and PTAP TSG101 blk inactive.
Screening O=C(NC(=S)N1CCOCC1)C12CC3CCC(CC(C3)C1)C2 returned TSHR antag inactive, uPA generation inactive, PLK1 PBD block inactive, VDR inh inactive and PTAP TSG101 blk inactive.
Screening COc1ccc(Nc2cc(C)c3c(O)cccc3n2)cc1 returned TSHR antag inactive, uPA generation inactive, PLK1 PBD block 27µM, VDR inh inconclusive and PTAP TSG101 blk inactive.
`COc1ccc(NC(=O)CS(=O)(=O)c2cccc(Cl)c2)cc1` gave TSHR antag inactive, uPA generation inactive, PLK1 PBD block 21µM, VDR inh inconclusive and PTAP TSG101 blk inactive.
For O=C(NC1=C(Nc2ccc(Cl)cc2)C(=O)c2ccccc2C1=O)c1ccccc1 the results were TSHR antag inactive, uPA generation inactive, PLK1 PBD block inactive, VDR inh inactive and PTAP TSG101 blk inactive.
For CCC(NC(=O)Nc1nnc(C(F)(F)F)s1)(C(F)(F)F)C(F)(F)F the results were TSHR antag -86.9, uPA generation inactive, PLK1 PBD block inactive, VDR inh inactive and PTAP TSG101 blk inactive.
`O=C(NCC(c1cccnc1)N1CCc2ccccc21)c1ccc(Cl)cc1` (centres undefined) gave VDR inh inactive.
For Cc1cc(S(=O)(=O)N2CCOCC2)ccc1F the results were TSHR antag inactive, uPA generation inactive, PLK1 PBD block 29.9µM, VDR inh inactive and PTAP TSG101 blk inactive.
Screening N#Cc1ccccc1OCC(=O)N1CCN(S(=O)(=O)c2ccc(Cl)cc2)CC1 returned TSHR antag inactive, uPA generation inactive, PLK1 PBD block inactive, VDR inh inactive and PTAP TSG101 blk inactive.
For CC1=C(c2ccc(C)c(C)c2)S(=O)(=O)N=C1N1CCN(c2cccc(C)c2)C(C)C1 (centres undefined) the results were VDR inh inactive.
COc1ccc(NC(=O)c2ccc(COc3ccccc3)o2)cc1 was read as TSHR antag inactive, uPA generation inactive, PLK1 PBD block 11µM, VDR inh inconclusive and PTAP TSG101 blk inactive.

Assay outcomes deposited in PubChem by National Center for Advancing Translational Sciences (NCATS).
